A word on the AC50: it is the midpoint of the concentration-response curve, whichever way the signal moves.

In assay [1] the target is Hepatocyte nuclear factor 4-alpha (Homo sapiens) (UniProt P41235). The assay is described as follows: ATG_HNF4a_TRANS: Attagene TRANS-FACTORIAL HepG2 Assay for human Hepatocyte Nuclear Factor 4 alpha (HNF4a) (AID 2282982; active = hit-call score of the fitted dose curve at least 0.9, where 1 is the maximum). The settings on record: HepG2 HNF4a transactivation reporter, mRNA readout. Summed up: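 Multiplexed reporter assay: transfected HepG2, 24 h exposure, total RNA → oligo(dT) RT → PCR → 6-FAM extension → HpaI digest → CE fluorescence. DMSO = negative control.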

Assay [2] in a line: ATG_M_06_TRANS: Attagene TRANS-FACTORIAL HepG2 Assay for M06 Transcription Factor (Internal Marker) (AID 2282983; active = hit-call score of the fitted dose curve at least 0.9, where 1 is the maximum;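 also: reporter transcript level by RT-PCR then capillary electrophoresis fluorescence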). The settings on record: HepG2 Attagene TRANS M06 internal marker reporter. The method, boiled down: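 In this multiplexed HepG2 system, compounds are incubated 24 h with cells carrying GAL4-UAS reporter units. Reporter RNA is amplified and resolved by capillary electrophoresis, and induction is scored against DMSO.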

Assay [3] concerns the target Nuclear receptor subfamily 4 group A member 2 (Homo sapiens) (UniProt P43354). Nature of the assay: ATG_NURR1_TRANS: Attagene TRANS-FACTORIAL HepG2 Assay for human Nuclear Receptor Related Protein 1 (NURR1) (AID 2282985; active = hit-call score of the fitted dose curve at least 0.9, where 1 is the maximum). To be noted: HepG2 Attagene TRANS reporter, mRNA readout. Summed up: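 Measures transcriptional activation by an exogenous NR-Gal4 chimera in transfected HepG2 liver cells. After 24 h, reporter RNA is reverse-transcribed, amplified and resolved by capillary electrophoresis; DMSO defines baseline.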

Assay [4] addresses Transcriptional activator Myb (Homo sapiens) (UniProt P10242). Nature of the assay: ATG_Myb_CIS: Attagene CIS-FACTORIAL HepG2 Assay for human Myeloblastosis (Myb) Proto-Oncogene Transcription Factor (AID 2282986). To be noted: HepG2 Attagene CIS-FACTORIAL Myb reporter transcription; actives raise or lower the signal. The method, boiled down: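 HepG2 cells were transiently transfected with cis-regulated multiple reporter transcription units reflecting endogenous Myb activity, then exposed to compound for 24 hours. Reporter mRNA was measured by RT-PCR with capillary electrophoresis; bidirectional fitting versus DMSO baseline.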

For assay [5], the target named is Nuclear respiratory factor 1 (Homo sapiens) (UniProt Q16656). Nature of the assay: ATG_NRF1_CIS: Attagene CIS-FACTORIAL HepG2 Assay for human Nuclear Respiratory Factor 1 (NRF1) Orphan Gene (AID 2282987). To be noted: HepG2 NRF1 cis-element reporter, Attagene multiplex; actives raise or lower the signal. Summed up:
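HepG2 cells transiently transfected with multiple reporter transcription units under cis-regulatory promoter control, so endogenous transcription-factor activity is read. After 24 h compound exposure, reporter mRNA quantified by RT-PCR, fluorescent labelling, HpaI digestion and capillary electrophoresis; bidirectional fitting versus DMSO.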

In assay [6] the target is Myc proto-oncogene protein (Homo sapiens) (UniProt P01106). Nature of the assay: ATG_Myc_CIS: Attagene CIS-FACTORIAL HepG2 Assay for human Myelocytomatosis (Myc) Proto-Oncogene Transcription Factor (AID 2282990). The settings on record: HepG2, Attagene cis-reporter transcription factor activity; actives raise or lower the signal. Summed up:
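HepG2, transient MRTU transfection (cis promoters, endogenous TFs); 24 h dosing; TriZol RNA → oligo(dT) RT → PCR → 6-FAM primer extension → HpaI cut → CE. Bidirectional fit vs DMSO.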

Assay [7] in a line: ATG_NF_kB_CIS: Attagene CIS-FACTORIAL HepG2 Assay for human Nuclear Factor Kappa B (NF-kB) (AID 2282991). The settings on record: HepG2 Attagene cis-factorial NF-kB reporter mRNA; actives raise or lower the signal. Summed up:
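HepG2 cells transiently transfected with multiplexed cis-element reporter units measuring endogenous transcription factor activity; reporter mRNA read 24 h after dosing by RT-PCR, fluorescent labelling, HpaI digestion and capillary electrophoresis. Bidirectional fit against DMSO baseline.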

The nature of assay [8]: ATG_NRF2_ARE_CIS: Attagene CIS-FACTORIAL HepG2 Assay for human Nuclear Factor Erythroid 2 Related Factor 2 (NFR2) response to Antioxidant Response Elements (ARE) (AID 2282992).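 As to AC50: reporter mRNA level measured by RT-PCR and capillary electrophoresis fluorescence.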 To be noted: HepG2 Attagene ARE/NRF2 reporter, transcription factor activity; actives raise or lower the signal. Summed up: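 Fluorescence intensity of reporter-specific cDNA fragments, separated by capillary electrophoresis, reflects mRNA induction in transfected HepG2 cells at 24 h. Activity is fitted bidirectionally, DMSO serving as baseline.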

Assay [9] can be described thus: ATG_Oct_MLP_CIS: Attagene CIS-FACTORIAL HepG2 Assay for human Octamer-Binding Transcription Factor (Oct) (AID 2282993). To be noted: HepG2 Attagene cis-factorial Oct reporter, mRNA; actives raise or lower the signal. The method, boiled down:
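After 24 h compound exposure, transfected HepG2 cells were lysed for total RNA; reporter-specific cDNA was PCR-amplified, fluorescently labelled and sized by capillary electrophoresis. Bidirectional curve fitting used DMSO as baseline.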

Assay [10] deals with Cellular tumor antigen p53 (Homo sapiens) (UniProt P04637). The assay is described as follows: ATG_p53_CIS: Attagene CIS-FACTORIAL HepG2 Assay for human p53 Transcription Factor (AID 2282994). To be noted: HepG2 p53 cis-element reporter, Attagene mRNA; actives raise or lower the signal. The method, boiled down: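 Transiently transfected HepG2 (multiple cis reporter transcription units); exposure 24 h; reporter RNA via RT-PCR, 6-FAM extension, 2 h HpaI digest at 37 C, CE detection; DMSO baseline.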

Assay [11] is described as follows: BSK_3C_TissueFactor: BioMAP Diversity Plus: 3C Assay for Tissue Factor Biomarker Activity (AID 2282997). The settings on record: BioMAP 3C HUVEC, tissue factor biomarker readout; actives raise or lower the signal. Summed up:
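Readout: Tissue Factor ELISA. Cells: human primary umbilical vein endothelium. Time: 24 h after dosing. Analysis: bidirectional fit, DMSO baseline.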

The nature of assay [12]: BSK_3C_uPAR: BioMAP Diversity Plus: 3C Assay for Urokinase-type plasminogen activator receptor (uPAR) Biomarker Activity (AID 2282998). To be noted: BioMAP 3C HUVEC, uPAR biomarker ELISA; actives raise or lower the signal. The method, boiled down:
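Values derive from bidirectional curve fitting relative to DMSO, which served as baseline of activity. uPAR was measured by ELISA in human umbilical vein endothelial primary cultures 24 h after compound addition.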
For orientation: An ELISA detects its analyte on a solid surface through an enzyme-linked reagent.

The nature of assay [13]: BSK_3C_VCAM1: BioMAP Diversity Plus: 3C Assay for Vascular cell adhesion molecule 1 (VCAM1) Biomarker Activity (AID 2282999). The settings on record: BioMAP 3C HUVEC, VCAM1 ELISA, cytokine-stimulated; actives raise or lower the signal. Summed up: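 Activity fitted in both directions relative to DMSO, with ELISA measurement of the surface marker on primary HUVEC (3C) at 24 h post-treatment; parallel SRB staining (0.1% SRB, TCA-fixed, 560 nm) flagged overt cytotoxicity.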

Assay [14] in a line: BSK_4H_Eotaxin3: BioMAP Diversity Plus: 4H Assay for Eotaxin 3 Biomarker Activity (AID 2283000).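 As to outcome: CCL26 protein level quantified by ELISA in parallel with SRB cytotoxicity check.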 The settings on record: primary human endothelial cells (HUVEC); actives raise or lower the signal. The method, boiled down:
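HUVEC, 24 h post-dose, ELISA for Eotaxin-3/CCL26. Gain or loss of signal fitted bidirectionally vs DMSO baseline.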

The target of assay [15] is human Peroxisome Proliferator-activated Receptor alpha (PPARa), PPARA (gene 5465) (UniProt Q07869). The assay is described as follows: ATG_PPARa_TRANS: Attagene TRANS-FACTORIAL HepG2 Assay for human Peroxisome Proliferator-activated Receptor alpha (PPARa) (AID 2283001; active = hit-call score of the fitted dose curve at least 0.9, where 1 is the maximum). The method, boiled down: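 Transfected HepG2 cells treated with test chemical for 24 h. RNA isolated, reverse-transcribed with oligo(dT), PCR-amplified, FAM-labelled and HpaI-digested. Fragments sized by capillary electrophoresis; gain-of-signal fit relative to DMSO.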

For assay [16], the target named is human Peroxisome Proliferator-activated Receptor delta (PPARd), PPARD (gene 5467) (UniProt Q03181). The assay is described as follows: ATG_PPARd_TRANS: Attagene TRANS-FACTORIAL HepG2 Assay for human Peroxisome Proliferator-activated Receptor delta (PPARd) (AID 2283002; active = hit-call score of the fitted dose curve at least 0.9, where 1 is the maximum). Summed up: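 Transient HepG2 transfection (multiple GAL4-UAS RTUs, chimeric receptor-Gal4); 24 h dosing; total RNA → oligo(dT) RT → PCR → 6-FAM primer extension → HpaI cut → CE. Positive direction vs DMSO.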

Assay [17] can be described thus: ATG_M_32_TRANS: Attagene TRANS-FACTORIAL HepG2 Assay for M32 Transcription Factor (Internal Marker) (AID 2282984; active = hit-call score of the fitted dose curve at least 0.9, where 1 is the maximum;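 also: transcript level of a background control reporter unit measured by RT-PCR and capillary electrophoresis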). The settings on record: HepG2 Attagene TRANS M32 internal marker reporter. Summed up: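 Cell-based TRANS-format assay in HepG2: exogenous chimeric GAL4 reporter units transiently expressed, compounds applied 24 h. Reporter mRNA detected by RT-PCR plus capillary electrophoresis; this readout is an internal background marker.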

A short description of assay [18]: ATG_NFI_CIS: Attagene CIS-FACTORIAL HepG2 Assay for human Nuclear Factor I (NFI) (AID 2282989). The settings on record: HepG2 cis-regulatory reporter, NFI response element transcription; actives raise or lower the signal. The method, boiled down: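 Multiplexed cis-reporter system in human HepG2 cells reports native TF activity as reporter mRNA induction 24 h post-dose. Fragments labelled with 6-FAM, HpaI-digested and resolved by capillary electrophoresis; activity fitted both directions versus DMSO.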

Records with an inconclusive call do not appear. Some structures have more than one record in an assay (separate samples or runs), and their calls can disagree. The source made the active and inactive calls. The calls were made as follows, unless noted: active = hit-call score of the fitted dose curve at least 0.9, where 1 is the maximum; inactive = score below 0.9.

Transcriptional activator Myb (Homo sapiens), sequence (P10242 whole entry, looked up): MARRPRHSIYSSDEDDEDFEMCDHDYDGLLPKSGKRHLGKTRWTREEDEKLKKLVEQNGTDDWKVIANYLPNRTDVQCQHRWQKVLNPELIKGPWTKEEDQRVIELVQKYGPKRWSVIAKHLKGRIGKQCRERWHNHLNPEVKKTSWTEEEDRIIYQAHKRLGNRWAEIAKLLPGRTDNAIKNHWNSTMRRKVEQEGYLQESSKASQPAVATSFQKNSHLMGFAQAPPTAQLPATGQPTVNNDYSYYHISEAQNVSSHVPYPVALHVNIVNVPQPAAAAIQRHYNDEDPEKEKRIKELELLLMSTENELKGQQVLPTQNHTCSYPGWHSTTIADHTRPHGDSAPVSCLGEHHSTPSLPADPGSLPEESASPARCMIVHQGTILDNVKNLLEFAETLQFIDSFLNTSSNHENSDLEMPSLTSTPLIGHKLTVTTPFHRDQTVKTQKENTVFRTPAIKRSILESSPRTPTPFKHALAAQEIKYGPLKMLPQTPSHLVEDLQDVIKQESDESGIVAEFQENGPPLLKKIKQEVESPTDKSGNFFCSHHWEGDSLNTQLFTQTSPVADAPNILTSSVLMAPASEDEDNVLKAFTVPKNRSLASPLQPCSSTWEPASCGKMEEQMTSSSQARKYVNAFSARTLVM
Cellular tumor antigen p53 (Homo sapiens), sequence (P04637 whole entry, looked up): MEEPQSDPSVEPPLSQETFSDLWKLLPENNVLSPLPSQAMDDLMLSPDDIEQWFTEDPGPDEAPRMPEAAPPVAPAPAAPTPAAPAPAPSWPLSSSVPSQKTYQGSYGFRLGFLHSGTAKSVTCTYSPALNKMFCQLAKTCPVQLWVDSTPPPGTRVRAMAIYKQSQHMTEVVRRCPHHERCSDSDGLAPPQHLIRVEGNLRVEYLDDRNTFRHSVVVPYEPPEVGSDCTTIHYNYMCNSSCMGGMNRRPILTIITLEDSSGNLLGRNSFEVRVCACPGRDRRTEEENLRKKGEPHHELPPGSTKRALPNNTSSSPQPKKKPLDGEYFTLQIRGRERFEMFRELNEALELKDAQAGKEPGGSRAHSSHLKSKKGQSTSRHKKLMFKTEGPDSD
Myc proto-oncogene protein (Homo sapiens), sequence (P01106 whole entry, looked up): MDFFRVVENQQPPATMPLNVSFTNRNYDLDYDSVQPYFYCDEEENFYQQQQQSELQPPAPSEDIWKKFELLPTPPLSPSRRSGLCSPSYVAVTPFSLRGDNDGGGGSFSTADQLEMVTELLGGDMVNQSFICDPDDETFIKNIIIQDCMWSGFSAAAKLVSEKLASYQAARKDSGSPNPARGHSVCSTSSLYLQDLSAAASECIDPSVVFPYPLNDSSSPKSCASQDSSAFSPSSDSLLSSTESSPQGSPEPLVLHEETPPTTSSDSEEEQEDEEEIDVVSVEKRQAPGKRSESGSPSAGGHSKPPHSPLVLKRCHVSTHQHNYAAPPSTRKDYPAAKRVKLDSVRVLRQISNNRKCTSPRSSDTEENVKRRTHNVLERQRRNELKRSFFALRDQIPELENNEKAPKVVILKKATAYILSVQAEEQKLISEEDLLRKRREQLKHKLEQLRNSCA
Nuclear receptor subfamily 4 group A member 2 (Homo sapiens), sequence (P43354 whole entry, looked up, the tested form may be a part): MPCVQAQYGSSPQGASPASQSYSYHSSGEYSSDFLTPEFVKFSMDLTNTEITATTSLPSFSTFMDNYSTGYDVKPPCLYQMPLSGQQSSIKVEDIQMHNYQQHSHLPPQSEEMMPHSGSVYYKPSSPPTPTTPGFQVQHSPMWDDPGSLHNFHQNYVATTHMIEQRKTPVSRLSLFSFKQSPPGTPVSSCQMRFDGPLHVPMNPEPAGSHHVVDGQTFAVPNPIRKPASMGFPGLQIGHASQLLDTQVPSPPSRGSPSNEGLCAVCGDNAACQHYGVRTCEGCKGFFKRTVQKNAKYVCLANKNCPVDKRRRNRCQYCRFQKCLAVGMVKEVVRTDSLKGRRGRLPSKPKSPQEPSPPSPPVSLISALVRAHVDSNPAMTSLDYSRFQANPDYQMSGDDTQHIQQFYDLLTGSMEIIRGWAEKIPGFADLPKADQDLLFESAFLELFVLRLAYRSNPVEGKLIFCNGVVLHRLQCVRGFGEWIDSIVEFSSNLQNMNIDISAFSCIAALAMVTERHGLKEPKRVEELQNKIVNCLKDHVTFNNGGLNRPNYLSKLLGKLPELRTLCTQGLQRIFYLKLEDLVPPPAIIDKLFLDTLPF
Nuclear respiratory factor 1 (Homo sapiens), sequence (Q16656 whole entry, looked up): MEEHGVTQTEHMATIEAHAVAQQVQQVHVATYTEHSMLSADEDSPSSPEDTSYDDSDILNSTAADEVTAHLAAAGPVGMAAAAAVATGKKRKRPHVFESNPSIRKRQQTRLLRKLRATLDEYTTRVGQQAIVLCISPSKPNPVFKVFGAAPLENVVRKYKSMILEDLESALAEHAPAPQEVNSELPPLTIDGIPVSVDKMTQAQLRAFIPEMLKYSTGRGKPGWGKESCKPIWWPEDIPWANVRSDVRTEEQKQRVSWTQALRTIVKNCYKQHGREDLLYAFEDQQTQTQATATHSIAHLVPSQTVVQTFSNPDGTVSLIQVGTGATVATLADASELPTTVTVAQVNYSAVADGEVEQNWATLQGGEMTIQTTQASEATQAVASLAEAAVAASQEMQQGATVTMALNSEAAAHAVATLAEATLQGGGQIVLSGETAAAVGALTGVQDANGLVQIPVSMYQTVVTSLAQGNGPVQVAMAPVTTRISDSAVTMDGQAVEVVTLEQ
human Peroxisome Proliferator-activated Receptor alpha (PPARa), PPARA (gene 5465), sequence (Q07869 whole entry, looked up, the tested form may be a part): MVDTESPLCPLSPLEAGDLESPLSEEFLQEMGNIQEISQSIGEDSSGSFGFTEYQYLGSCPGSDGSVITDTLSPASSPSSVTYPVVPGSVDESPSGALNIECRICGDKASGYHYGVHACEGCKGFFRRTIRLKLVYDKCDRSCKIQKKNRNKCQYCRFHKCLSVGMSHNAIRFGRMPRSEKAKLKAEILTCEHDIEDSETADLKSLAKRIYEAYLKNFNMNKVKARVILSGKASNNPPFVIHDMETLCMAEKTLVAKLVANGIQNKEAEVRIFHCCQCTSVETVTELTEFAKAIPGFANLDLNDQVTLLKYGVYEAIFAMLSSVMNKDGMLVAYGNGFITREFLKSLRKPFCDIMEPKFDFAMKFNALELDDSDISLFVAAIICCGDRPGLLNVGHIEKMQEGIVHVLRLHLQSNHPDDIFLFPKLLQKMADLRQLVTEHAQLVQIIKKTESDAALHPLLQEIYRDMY
Hepatocyte nuclear factor 4-alpha (Homo sapiens), sequence (P41235 whole entry, looked up): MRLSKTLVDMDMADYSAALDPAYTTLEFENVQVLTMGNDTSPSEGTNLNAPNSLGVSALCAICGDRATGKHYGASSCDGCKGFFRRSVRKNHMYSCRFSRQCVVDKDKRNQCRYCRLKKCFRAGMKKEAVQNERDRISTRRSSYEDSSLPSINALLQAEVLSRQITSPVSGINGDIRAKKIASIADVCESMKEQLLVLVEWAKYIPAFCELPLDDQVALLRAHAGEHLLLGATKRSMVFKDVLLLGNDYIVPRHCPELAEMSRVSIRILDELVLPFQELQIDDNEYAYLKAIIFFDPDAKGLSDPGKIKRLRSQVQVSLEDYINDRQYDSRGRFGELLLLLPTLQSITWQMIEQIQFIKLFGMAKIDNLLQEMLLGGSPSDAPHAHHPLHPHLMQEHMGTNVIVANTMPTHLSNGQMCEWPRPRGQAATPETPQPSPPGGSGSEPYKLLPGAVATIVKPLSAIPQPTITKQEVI
human Peroxisome Proliferator-activated Receptor delta (PPARd), PPARD (gene 5467), sequence (Q03181 whole entry, looked up, the tested form may be a part): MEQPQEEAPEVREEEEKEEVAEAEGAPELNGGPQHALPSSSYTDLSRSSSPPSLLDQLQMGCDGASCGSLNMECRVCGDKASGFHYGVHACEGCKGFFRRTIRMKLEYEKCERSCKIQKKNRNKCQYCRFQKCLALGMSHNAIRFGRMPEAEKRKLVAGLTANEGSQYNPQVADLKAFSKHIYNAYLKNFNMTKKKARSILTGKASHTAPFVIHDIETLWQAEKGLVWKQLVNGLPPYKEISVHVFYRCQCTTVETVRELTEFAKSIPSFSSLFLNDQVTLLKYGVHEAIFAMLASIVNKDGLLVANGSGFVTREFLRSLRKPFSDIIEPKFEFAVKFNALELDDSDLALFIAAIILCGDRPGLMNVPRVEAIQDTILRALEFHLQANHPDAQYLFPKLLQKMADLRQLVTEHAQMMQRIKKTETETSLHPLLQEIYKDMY

As to `CCCCCc1ccc(O)cc1`, the result in assay [1], in assay [2], in [3], in assay [4], in [5] and in [6] was inactive. Further, the outcome in [7], in assay [9], in [10], in assay [15] and in [16] was inactive. In addition, the AC50 in assay [8] was 17.6 µM (active); in assay [11] it was 12 µM (active); in assay [12] it was 13.8 µM (active); in assay [13], 23.7 µM (active); in assay [14], 14.5 µM (active).
Turning to `Oc1ccc(Cc2ccccc2O)cc1`, the molecule was classed as inactive in assay [1], in assay [17], in assay [3], in assay [4], in assay [5] and in [18]. Also, the result in [6], in assay [9], in assay [10], in [11], in [12] and in [13] was inactive. Also, the outcome in assay [14], in assay [15] and in assay [16] was inactive. Also, the AC50 in [8] is 81 µM (active); in assay [14], 0.149 µM (active).
For the molecule `Nc1ccc(O)c(C(=O)O)c1`, the outcome in [1], in assay [17], in assay [4], in [5], in [6] and in [7] was inactive. Further, the molecule was called inactive in assay [8], in [10], in assay [15] and in assay [16].
On to `CC1=CC(=O)c2ccccc2C1=O`, for which the molecule was classed as inactive in assay [1], in [3], in assay [4], in assay [5], in assay [18] and in [6]. The outcome in assay [7], in assay [9], in assay [10] and in assay [15] was inactive. Also, the AC50 in assay [8] is 5.04 µM (active).
As to `COC(=O)C(F)(F)C(F)(F)C(F)(F)F`, the result in assay [2], in assay [17], in assay [3], in assay [4], in assay [5] and in assay [18] was inactive. The outcome in [6], in [7], in assay [8], in assay [9], in assay [10] and in assay [15] was inactive. The outcome in assay [16] was inactive.
For `CCc1cccc(CC)c1N(COC)C(=O)CS(=O)(=O)O`, the molecule was called inactive in assay [1], in assay [17], in [4], in assay [5], in assay [18] and in [6]. Further, the result in assay [7], in assay [8], in assay [9], in assay [10], in assay [15] and in assay [16] was inactive.
Turning to `NCc1cccc(CN)c1`, the molecule was classed as inactive in assay [2], in assay [17], in [3], in [4], in assay [5] and in [18]. Moreover, the outcome in assay [6], in assay [7], in assay [8], in assay [9] and in [10] was inactive.

Source of the values: PubChem BioAssay (EPA / NIEHS).
